Experiment [1] can be described thus: NCI Yeast Anticancer Drug Screen. Data for the rad50 strain (AID 155).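 Note: 0% = growth of vehicle-only cultures of the same strain.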 The conditions noted are these: S. cerevisiae rad50 strain growth inhibition; at 50.0 µM; hits give high values. In a few lines:
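Readout: growth inhibition relative to vehicle-treated cultures. Compound exposure was carried out in a genetically defined yeast strain deficient in DNA damage repair.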

Experiment [2] in a line: NCI Yeast Anticancer Drug Screen. Data for the mec2-1 strain (AID 157). The conditions noted are these: S. cerevisiae mec2-1 strain, at 50.0 µM, hits give high values. Summed up: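 Test agents were screened against the mec2-1 yeast strain, with defined DNA repair or cell cycle alteration. Growth was scored as inhibition against vehicle-only controls.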
The nature of experiment [3]: NCI Yeast Anticancer Drug Screen. Data for the sgs1 mgt1 strain (AID 161).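 Note: 0% = growth of cultures given vehicle only.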 The conditions noted are these: S. cerevisiae sgs1 mgt1 strain, at 50.0 µM, hits give high values. In a few lines: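 Test agents were incubated with a DNA-repair-mutant yeast strain. Growth was then read and compared against vehicle-treated controls.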
Experiment [4] in a line: NCI Yeast Anticancer Drug Screen. Data for the cln2 rad14 strain (AID 165).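 Note: 0% = growth equal to vehicle treated cultures.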 The conditions noted are these: S. cerevisiae cln2 rad14 strain, at 50.0 µM, hits give high values. In a few lines: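 Growth of compound-exposed yeast (cln2 rad14 genotype) measured and expressed as inhibition relative to vehicle.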
The nature of experiment [5]: NCI Yeast Anticancer Drug Screen. Data for the bub3 strain (AID 167). The conditions noted are these: S. cerevisiae bub3 mutant strain, at 50.0 µM, hits give high values. Summed up: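 Readout: yeast growth inhibition, expressed relative to vehicle-only wells. The test organism is a mutant strain from a panel with lesions in DNA repair or checkpoint genes.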
Experiment [6] can be described thus: NCI Yeast Anticancer Drug Screen. Data for the mlh1 rad18 strain (AID 175). The conditions noted are these: S. cerevisiae mlh1 rad18 strain growth inhibition; at 50.0 µM; hits give high values. Summed up:
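In this whole-cell yeast screen, a strain with altered DNA damage repair is challenged with compound, and its growth is measured against matched vehicle-treated controls.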

About 79,000 compounds went through this panel and 15% of them were active in at least one assay; those are over-represented in the sample as a whole. A number with no mark means an inactive call. Activity calls are given as the source filed them. Cut-off read from the data, not from the text of the source: active = growth inhibition above about 70%; inactive = the rest. Where a SMILES comes first, the peptide text is derived from it. [ ]: non-standard residue; d: D form. The star is where a group is joined. Cbz = O=C(OCc1ccccc1)*; Dha = C=C(N)C(=O)O

Regarding `COC(=O)N1CCc2c([nH]oc2=O)C1`, the growth inhibition in experiment [1] is -6.75%; in experiment [2] it was -5.4%; in experiment [3] it was -4.5%; in experiment [4] it was -13.4%; in experiment [5], -0.8%; in experiment [6], -3.75%.
As for `COc1ccc(CN)cc1`, the growth inhibition in experiment [1] was -0.7%; in experiment [2], -9.6%; in experiment [3] it was -15.2%; in experiment [4] it was 2.75%; in experiment [5], 6.85%; in experiment [6], -2.6%.
As for `C=C(NC(=O)C(C)NC(=O)OCc1ccccc1)C(=O)N1CCCC1C(=O)NC(C)C(=O)NC` (stereo not given) (Cbz-A[Dha]PA-NHMe; configuration not given here), the growth inhibition in experiment [1] is 3%; in experiment [2], -3.95%; in experiment [3], -5.05%; in experiment [4], 3.4%; in experiment [5], -4.35%; in experiment [6], -2.4%.
Turning to `CC1CCC(Oc2nc3c(c(=O)n(C)c(=O)n3C)n2C)CC1` (stereo not given), the growth inhibition is -4.75% in experiment [1]; -2.85% in experiment [2]; -14.8% in experiment [3]; 2% in experiment [4]; -8.7% in experiment [5]; -12.5% in experiment [6].
On to `CCC1(C)OC(C)CC(C)(C)O1` (stereo not given), for which the growth inhibition in experiment [1] was 0.65%; in experiment [2], -22.9%; in experiment [3] it was -25.4%; in experiment [4] it was -0.25%; in experiment [5], -12.6%; in experiment [6], 0%.
In the case of `CC(C)(C)c1ccc(SCC#CCOc2ccc(Cl)cc2)cc1`, the growth inhibition in experiment [1] was -6.2%; in experiment [2], 4.2%; in experiment [3], -4.8%; in experiment [4], -23.6%; in experiment [5] it was -7.3%; in experiment [6], -20.4%.
For `[Cl][Pt+2][Cl].[NH-]CC1(C[NH-])CCC1`, the growth inhibition in experiment [1] was 1.1%; in experiment [2] it was 1.5%; in experiment [3] it was 9.2%; in experiment [4] it was 9%; in experiment [5] it was -18.9%; in experiment [6], -40%.
For the compound `NC(=O)Cc1c(F)c(F)c(F)c(F)c1F`, the growth inhibition in experiment [1] is 9.95%; in experiment [2], -20.5%; in experiment [3], -0.95%; in experiment [4] it was 8.85%; in experiment [5], 28.8%; in experiment [6] it was 5.3%.
In the case of `COC(=O)CCCC(=O)O`, the growth inhibition in experiment [1] was 4.4%; in experiment [2], -5.2%; in experiment [3], -2.6%; in experiment [4], -15.4%; in experiment [5], 2.9%; in experiment [6] it was 8.25%.
`CCOC(=O)C1CN(C2CCCCC2)CCC1=O` (stereo not given): the growth inhibition in experiment [1] is -2.45%; in experiment [2] it was -26.6%; in experiment [3] it was 4.85%; in experiment [4], -37%; in experiment [5], 1.4%; in experiment [6] it was -24.4%.
For the compound `O=C1NC(=O)C(=NC2C(=O)NC(=O)NC2=O)C(=O)N1`, the growth inhibition in experiment [1] is 6.65%; in experiment [2], 29.4%; in experiment [3], 31.3%; in experiment [4], 1.5%; in experiment [5] it was 26.1%; in experiment [6] it was 19.8%.
For the compound `CCN(CC)c1ccc(-c2c3ccccc3nc3ccccc23)cc1`, the growth inhibition in experiment [1] is -5.05%; in experiment [2], -7.75%; in experiment [3], 7.45%; in experiment [4] it was -12.4%; in experiment [5], -17.1%; in experiment [6], -3.5%.
Consider `OC1c2cc(Br)ccc2-c2c(F)cc(Br)cc21` (stereo not given), for which the growth inhibition was 4.9% in experiment [1]; -6.75% in experiment [2]; -5.3% in experiment [3]; 4.65% in experiment [4]; 1.9% in experiment [5]; -10.9% in experiment [6].
Take `CC(=O)O/C(C)=C/C(C)C`: the growth inhibition in experiment [1] was 2.65%; in experiment [2] it was -5.35%; in experiment [3], 9%; in experiment [4], -3.15%; in experiment [5], 2.1%; in experiment [6] it was -8.95%.
Take `CCCCN(CCCC)CC(O)c1cccc2c1cc(Cl)c1ccccc12` (stereo not given): the growth inhibition in experiment [1] is 99.2% (active); in experiment [2], 99.6% (active); in experiment [3] it was 99.5% (active); in experiment [4] it was 98.5% (active); in experiment [5] it was 98.5% (active); in experiment [6], 99.3% (active).
As for `Cc1ncc(CO)c(/C=N\NC(N)=S)c1O`, the growth inhibition is 9.85% in experiment [1]; 4.7% in experiment [2]; 8.3% in experiment [3]; -48.5% in experiment [4]; -39.1% in experiment [5]; -7.25% in experiment [6].
With `ICC1OCOC2C(CI)OCOC12` (stereo not given), the growth inhibition in experiment [1] is 5.1%; in experiment [2], 1.3%; in experiment [3], -5.3%; in experiment [4], -1.8%; in experiment [5], 4.75%; in experiment [6] it was 9.5%.
Turning to `O=C(O)c1cc(Br)sc1Br`, the growth inhibition is 8.75% in experiment [1]; -12.4% in experiment [2]; -8.8% in experiment [3]; 0.7% in experiment [4]; -9.6% in experiment [5]; -15.1% in experiment [6].
With `COc1ccc(/C=N/NC(=O)c2ccc(N)cc2)c(OC)c1`, the growth inhibition was 5.7% in experiment [1]; 9.4% in experiment [2]; 10% in experiment [3]; -0.9% in experiment [4]; 14.2% in experiment [5]; 13% in experiment [6].
With `CC(=O)OCCOC(=O)Nc1cccc2ccccc12`, the growth inhibition in experiment [1] was -9.85%; in experiment [2], -7.9%; in experiment [3], -1.3%; in experiment [4], 30.9%; in experiment [5], 2.65%; in experiment [6], -0.6%.
